This note sets out measurements from PubChem BioAssay (NCI).

The panel holds about 83,000 compounds, 20% with a hit somewhere; the sample as a whole holds those more often.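 Values shown are percent growth following 48 h exposure of cells in 96-well plates to a single concentration of compound; below 10 was considered active.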 Calls of active or inactive are those of the source.

In the test the test system is MDA-MB-468 breast. Briefly: NCI-60 one-dose screen, 48 h (100 = growth as untreated, 0 = no growth, -100 = all killed). The following applies: 10 µM unless noted.
Consider `CCOC(=O)CNC`, for which the growth is 101% (inactive).
For `Clc1ccc(-c2cn(-c3ccccc3)c(-c3ccccc3)n2)c(Cl)c1` the value was -61.3% (active); for `NCCOc1ccccc1/C=C1\c2ccccc2-c2ccc([N+](=O)[O-])cc21`, -36.1% (active); for `Cc1ccc(NC(=S)NNC(=S)NNc2ccccc2)cc1C`, 99.6% (inactive).
For `CN1CCN(CCCNC(=O)c2c3c(n4ccccc24)C(=O)c2ncccc2C3=O)CC1` the value was -59.9% (active); for `CCOC(=O)CCC(=O)P(=O)(O)O`, 114% (inactive).
For `O=C(/C=C/c1cn(-c2ccccc2)nc1-c1ccc(Cl)cc1)c1cc2ccccc2oc1=O` the value was 64.6% (inactive); for `COc1ccc(-c2cc(NC(=O)Nc3ccc(O)cc3)no2)cc1`, 80.5% (inactive).
In the case of `CC(/C=C/C=C(\C)[C@H](O)[C@H](C)C(=O)O[C@H]1C[C@H](C)C=C2C=C[C@@]3(C)O[C@@H](O)CC(=O)[C@]3(C)[C@H]21)=C\C=C\C(=O)O`, the growth is -21.9% (active).
For `C=C1CC[C@@H]2[C@](C)(COC(C)=O)[C@H](OC(C)=O)CC[C@@]2(C)[C@@H]1CC(Nc1ccc(S(=O)(=O)Nc2nccs2)cc1)C1=CCOC1=O` (some centres undefined) the value was -59.9% (active).
Take `COc1ccc(OC)c(-c2cn3nc(-c4c[nH]c5ccc(Br)cc45)sc3n2)c1`: the growth is 59.1% (inactive).
For `O=[N+]([O-])c1ccc(-c2cn3nc(-c4c[nH]c5ccccc45)sc3n2)cc1` the value was 96% (inactive); for `Nc1ncc(-c2ccc3ncnc(N4CCc5ccc(Cl)cc54)c3c2)cc1C(F)(F)F`, -36% (active).
For `CCCC(=O)NC(c1ccc2c(c1)OCO2)c1cc(Cl)c2cccnc2c1O` (centres undefined) the value was 7.89% (active).
